Data reported in PubChem BioAssay AID1159580 (chemical genetic matrix, 2015).
Values joined by “and” are separate entries in the source; they are usually repeats but may differ in a detail not shown here. Equal values may be shown once. About 2,000 (36%) of roughly 5,500 compounds were called active. Not shown: some 18% with an inconclusive outcome. Rule as the data show it: active = normalized growth mostly below about 0.91 (no sharp cut-off); inconclusive = no clear call, values can overlap the other calls; inactive = mostly above about 0.92. The list shows a part of the results.

Test: chemical genetic growth profiling, strain panel (AID 1159580);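 also: tested at 20 µM; growth read once vehicle control cultures reached saturation at 30 °C; 1 = growth at the plate median or of vehicle wells; lower values mean less growth of the strain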
Settings: S. cerevisiae deletion strains, growth OD

Measured: normalized growth

CC(N)C(=O)OC(C)(C)Cc1ccc(Cl)cc1 (stereo unspecified)
inactive: locus YAL013W, strain DEP1, stronger effect = lower value 0.986 and 1.01 | locus YAL021C, strain ccr4, stronger effect = lower value 1.03 | locus YAL026C, strain drs2, stronger effect = lower value 1.03 | locus YAL030W, strain snc1, stronger effect = lower value 1.01 | locus YAL040C, strain CLN3, stronger effect = lower value 1 | locus YBL061C, strain skt5, stronger effect = lower value 1.02 | locus YBR009C, strain hhf1, stronger effect = lower value 1.06 | locus YBR021W, strain FUR4, stronger effect = lower value 0.943 | locus YBR023C, strain chs3, stronger effect = lower value 1.02 | locus YBR171W, strain sec66, stronger effect = lower value 1.02 | locus YBR229C, strain ROT2, stronger effect = lower value 0.957 | locus YBR231C, strain swc5, stronger effect = lower value 1.01 | locus YBR279W, strain paf1, stronger effect = lower value 1.01 | locus YCL011C, strain gbp2, stronger effect = lower value 1.01 | locus YCL016C, strain dcc1, stronger effect = lower value 1.01 | locus YCL029C, strain bik1, stronger effect = lower value 0.987 | locus YCL061C, strain MRC1 (second series), stronger effect = lower value 0.995 | locus YCL061C, strain MRC1, stronger effect = lower value 1.02 | locus YCL069W, strain vba3, stronger effect = lower value 1.01 | locus YCR088W, strain abp1, stronger effect = lower value 1.01 | locus YDL005C, strain med2, stronger effect = lower value 1.03 | locus YDL035C, strain GPR1, stronger effect = lower value 0.98 | locus YDL040C, strain nat1, stronger effect = lower value 1 | locus YDL074C, strain BRE1, stronger effect = lower value 0.988 | locus YDL101C, strain DUN1, stronger effect = lower value 0.983 | locus YDL134C, strain PPH21, stronger effect = lower value 0.984 | locus YDL185W, strain tfp1, stronger effect = lower value 0.996 | locus YDL192W, strain arf1, stronger effect = lower value 0.983 | locus YDR001C, strain nth1, stronger effect = lower value 1.02 | locus YDR069C, strain doa4, stronger effect = lower value 1.03 | locus YDR101C, strain arx1, stronger effect = lower value 0.983 | locus YDR137W, strain rgp1, stronger effect = lower value 1.05 | locus YDR150W, strain NUM1, stronger effect = lower value 0.96 | locus YDR159W, strain sac3, stronger effect = lower value 1.01 | locus YDR162C, strain NBP2, stronger effect = lower value 0.985 | locus YDR195W, strain ref2 0.97 | locus YDR297W, strain sur2, stronger effect = lower value 1.01 | locus YDR318W, strain mcm21, stronger effect = lower value 0.996 | locus YDR334W, strain swr1, stronger effect = lower value 1.02 | locus YDR335W, strain msn5, stronger effect = lower value 1.02 | locus YDR363W, strain ESC2, stronger effect = lower value 0.999 | locus YDR388W, stronger effect = lower value 0.989 | locus YDR392W, strain spt3, stronger effect = lower value 1.03 | locus YDR502C, strain sam2, stronger effect = lower value 0.991 | locus YEL003W, strain gim4, stronger effect = lower value 1.01 | locus YEL037C, strain rad23, stronger effect = lower value 1.01 | locus YEL061C, strain CIN8 (second series), stronger effect = lower value 1.02 | locus YEL061C, strain CIN8, stronger effect = lower value 0.977 | locus YER002W, strain NOP16, stronger effect = lower value 1.02 | locus YER015W, strain faa2, stronger effect = lower value 1.01 | locus YER016W, strain bim1, stronger effect = lower value 1.01 | locus YER110C, stronger effect = lower value 0.972 | locus YER111C, strain swi4, stronger effect = lower value 1.03 | locus YER155C, strain BEM2 (second series), stronger effect = lower value 0.996 | locus YER155C, strain BEM2, stronger effect = lower value 1 | locus YER167W, strain BCK2, stronger effect = lower value 1.01 | locus YFR010W, strain ubp6, stronger effect = lower value 1.03 | locus YGL078C, strain dbp3, stronger effect = lower value 0.983 | locus YGL086W, strain mad1, stronger effect = lower value 0.975 | locus YGL167C, strain pmr1, stronger effect = lower value 1.01 | locus YGL173C, strain kem1, stronger effect = lower value 1.04 | locus YGL227W, strain vid30, stronger effect = lower value 1.01 | locus YGL240W, strain doc1, stronger effect = lower value 1.02 | locus YGL248W, strain PDE1, stronger effect = lower value 0.984 | locus YGL253W, strain hxk2, stronger effect = lower value 1.01 | locus YGR078C, strain PAC10, stronger effect = lower value 0.982 | locus YGR135W, strain pre9, stronger effect = lower value 0.994 | locus YGR229C, strain SMI1, stronger effect = lower value 0.996 | locus YGR252W, strain gcn5, stronger effect = lower value 0.882 | locus YHR013C, strain ard1, stronger effect = lower value 1.04 | locus YHR027C, strain rpn1, stronger effect = lower value 1.01 | locus YHR030C, strain SLT2, stronger effect = lower value 0.982 and 1.03 | locus YHR079C, strain IRE1 (second series), stronger effect = lower value 0.994 | locus YHR079C, strain IRE1, stronger effect = lower value 1.03 | locus YHR094C, strain hxt1, stronger effect = lower value 0.995 | locus YHR129C, strain ARP1, stronger effect = lower value 0.997 | locus YHR142W, strain chs7, stronger effect = lower value 1.04 | locus YHR200W, strain rpn10, stronger effect = lower value 0.987 | locus YIL066C, strain RNR3, stronger effect = lower value 0.965 | locus YIL073C, strain SPO22, stronger effect = lower value 1.02 | locus YIL125W, strain kgd1, stronger effect = lower value 0.984 | locus YIR030C, strain dcg1, stronger effect = lower value 0.977 | locus YJL092W, strain hpr5, stronger effect = lower value 1.02 | locus YJL095W, strain BCK1 (second series), stronger effect = lower value 1 | locus YJL095W, strain BCK1, stronger effect = lower value 1.02 and 1.01 | locus YJL115W, strain asf1, stronger effect = lower value 1.02 | locus YJL129C, strain trk1, stronger effect = lower value 1.03 | locus YJL134W, strain LCB3, stronger effect = lower value 0.983 | locus YJL154C, strain vps35, stronger effect = lower value 1.01 | locus YJL164C, strain tpk1, stronger effect = lower value 1.03 | locus YJL166W, strain qcr8, stronger effect = lower value 1.04 | locus YJL168C, strain set2, stronger effect = lower value 0.989 | locus YJL187C, strain SWE1 (second series), stronger effect = lower value 0.978 | locus YJL187C, strain SWE1, stronger effect = lower value 1.01 | locus YJR043C, strain POL32, stronger effect = lower value 1.02 | locus YJR066W, strain TOR1, stronger effect = lower value 0.971
